The whole screen tested about 310,000 compounds, of which about 11,000 (3.5%) were called active. Not shown: some 4% with an inconclusive outcome. Calls follow the shape of the dose curve; as a rule, active = well fitted inhibition curve with a large enough effect; inconclusive = small, poorly fitted or top-dose-only effect, or another doubt; inactive = no such curve, though single readings can be large or run the other way. The full list was thinned out, with actives kept by preference.
target: 4'-phosphopantetheinyl transferase ffp (Bacillus subtilis) (UniProt Q9F4F7); test: qHTS Assay for Inhibitors of Bacillus subtilis Sfp phosphopantetheinyl transferase (PPTase); details: Biochemical Sfp PPTase activity;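 also: the enzyme is Sfp with the accession as filed and its product quenches rhodamine fluorescence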;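 as to Largest response in the series, negative = inhibition: 0% = enzyme reaction without inhibitor and -100% = no enzyme wells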
How it was run: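 Fluorescence-quenching assay: 15 nM Sfp-PPTase preincubated 15 min at room temperature with compound, then 5 uM rhodamine-CoA and 12.5 uM BHQ-2-labelled YbbR peptide added. Fluorescence (ex 525/em 598 nm) read at start and after 30 min; difference gives rate.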
Potency is read from the fitted curve at half-maximal effect.

Largest response in the series, negative = inhibition, inactive:
O=C(CN1CCOCC1)Nc1cc(Cl)ccc1Cl 2.24%, CC1C(=O)Nc2ccccc2N1C(=O)c1ccc(F)cc1F (stereo not drawn) 9.39%, COC(=O)c1ccc(/C=N/N2C(C)CCCC2C)cc1 (stereo not drawn) 13.3%, FCOC(C(F)(F)F)C(F)(F)F 11.5%, O=C(CCc1nnc(Cc2ccc3c(c2)OCO3)o1)NCCc1ccccc1Cl -0.572%, O=C(c1ccc(Cl)cc1)c1cnc(Nc2ccccc2)s1 -3.35%, O=C1Nc2cc(C(=O)N3CCC(N4CCCCC4)CC3)ccc2S/C1=C\c1ccccc1 -28.2%, CN(CCO)S(=O)(=O)c1ccc2c(c1)C(=O)c1cc(S(=O)(=O)N(C)CCO)ccc1-2 0.575%, COc1cccc(NC(=O)CN(C)C(=O)c2ccccc2CCc2ccccc2)c1 4.61%, CC1(C)C2CCC1(CS(=O)(=O)NCCc1c[nH]c3ccccc13)C(=O)C2 (stereo not drawn) 3.13%, CC(C)Cn1c(=O)c2ccccc2n2c(CCC(=O)NCc3ccccn3)nnc12 15.4%, O=C(Nc1nc2ccc([N+](=O)[O-])cc2s1)c1ccc(S(=O)(=O)N2CCCc3ccccc32)cc1 -0.333%, COc1ccc(C)cc1N(CC(=O)NC(C)c1ccccc1)S(C)(=O)=O (stereo not drawn) 4.53%, COc1ccc2c(c1)N(C)/C(=C1/SC(=S)N(NC(C)=O)C1=O)S2 -12.7%, CCOC(=O)c1csc(NC(=O)Nc2cccc(OC)c2)n1 7.72%, O=C(CCn1nnc2ccccc21)OCC(=O)c1ccc([N+](=O)[O-])cc1 30.5%, CCOC(=O)C1(C)NC(c2ccco2)C2C(=O)N(c3ccccc3)C(=O)C21 (stereo not drawn) 27.2%, Cn1c(=O)n(C)c2cc(S(=O)(=O)Nc3ccc(F)cc3)ccc21 7.57%, COC(=O)c1ccc(/C=N\n2c(C)nnc2C)cc1 13.8%, O=C(OCCN=C1NS(=O)(=O)c2ccccc21)c1cccc([N+](=O)[O-])c1 0.751%, CCCCCCn1c(SCC(=O)c2ccccc2)nc2c1c(=O)[nH]c(=O)n2C -15.2%, CCOC(=O)C1CCCN(S(=O)(=O)c2ccc(-n3cnnn3)c(C)c2)C1 (stereo not drawn) 13.1%, CC(=O)c1ccc(S(=O)(=O)NCc2nnnn2-c2ccccc2)cc1 25.6%, N#CC1(NC(=O)COC(=O)CCN=C2NS(=O)(=O)c3ccccc32)CCCCC1 8.87%, Oc1c(C(c2cccs2)N2CCN(c3ccc(F)cc3)CC2)sc2ncnn12 (stereo not drawn) 13.9%, S=c1[nH]nc(-c2ccncc2)n1/N=C/c1ccccc1Cl -1.85%, Cc1nnc(SCC(N)=O)n1CC1CCCO1 (stereo not drawn) 13.7%, CCn1cc(C(=O)NCC2CCCO2)c(=O)c2cc(S(=O)(=O)N3CCCCC3)ccc21 (stereo not drawn) 4.08%, Cc1nn(-c2ccccc2)c2c1c(C)c(CCC(=O)NCC1CCCO1)c(=O)n2C (stereo not drawn) 20.2%, CCOC(=O)c1c(C)nc(-c2ccccc2)nc1NC(=O)C(C)C -3.48%, CCSc1nc2sc3c(c2c(=O)[nH]1)CC(C)(C)OC3 1.72%, CC(NC(=O)c1ccco1)c1ccc2c(c1)OCO2 (stereo not drawn) 11.2%, CCCCN(C)CCNC(=O)C1CCCN(S(=O)(=O)c2cccc3nsnc23)C1 (stereo not drawn) 11.4%, Cc1ccn2c(=O)c(C(=O)NCCC3=CCCCC3)c(O)nc2c1 -5.56%, COC(=O)Cn1c(O)c(N=NC(=O)OC)c2ccccc21 4.81%, COc1cc(-c2c(-c3ccc4c(c3)OCO4)noc2C)ccc1F -12.4%, O=C(CCCN1C(=O)/C(=C/c2ccccc2)SC1=S)Nc1ccc(O)cc1 12.2%, CN(C)CCCNC(=O)c1cc(C(=O)Cc2ccc(Cl)cc2)c[nH]1 3.87%, Cn1cccc1-c1nc2ccccc2n1C 1.06%, Cc1ccccc1NC(=O)Cn1cc(C(=O)C2CC2)c2ccccc21 16.6%, Cc1ccc(CS(=O)Cc2ccc(C(=O)N3CCOCC3)o2)cc1 (stereo not drawn) 9.75%, O=C(CSc1ccc(-c2ccc(Br)cc2)nn1)NCC1CCCO1 (stereo not drawn) 6.34%, O=C(O)CCCn1cc(NC(=O)COc2cccc(Cl)c2)cn1 12.9%, Cc1nc(-c2ccc(Cl)cc2)sc1C(=O)NN 5.7%, CN1CCN(c2ncc3nc(-c4ccc(Cl)cc4)c(=O)n(-c4ccccc4)c3n2)CC1 -4.61%, CCOC(=O)c1c(NC(=O)CSc2nccc(=O)[nH]2)sc(C)c1C 2.75%, CCCCc1nc(SCC(=O)Nc2nnc(C(C)C)s2)n[nH]1 2.56%, CC(C)C(=O)N1CC(=O)Nc2ccc(F)cc2C1c1ccc(F)cc1 (stereo not drawn) 17.9%, C[C@H]1Cc2c(COc3ccccc3)nc3c(c2CO1)CN(C(=O)Nc1cccc(C#N)c1)CC3 13.6%, Cc1cc(C)cc(N(CC(=O)NCCSCc2ccco2)S(C)(=O)=O)c1 9.95%, CCOc1ccc(C(=O)COC(=O)c2ccc(-n3cnnn3)cc2)cc1 8.76%, COc1ccccc1N1CCN(C(=O)CCS(=O)(=O)c2ccc3c(c2)NC(=O)C(C)S3)CC1 (stereo not drawn) 0.999%, CCOc1ccc(CCNC(=O)Nc2ccccc2)cc1OCC 11.9%, CN(Cc1ccco1)c1cc(-c2ccccc2C(F)(F)F)ncn1 -8.82%, Cc1ccc2c(c1)N(CC(=O)NCC1CCCO1)C(=O)CO2 (stereo not drawn) 20.7%, Cc1ccc(C(=O)NCCNC(=O)c2ccccc2)cc1 10.8%, COc1cccc(C(=O)Nc2nnc(S(=O)(=O)N3CCCCC3)s2)c1 6.22%, Cc1nc([N+](=O)[O-])cn1CC(=O)Nc1ccc(Cl)cc1 16.2%, CC1(C(=O)NNC(=S)NCC2CCCO2)CC1(Cl)Cl (stereo not drawn) 17.2%, CSCCC(NS(=O)(=O)c1ccc(C)cc1)C(=O)NCCc1c[nH]c2ccccc12 (stereo not drawn) 6.95%, COc1ccc(C)cc1NC(=O)NCCCCc1ccccc1 -4.5%, CCCCCC1CC(COc2ccccc2)OC1=O (stereo not drawn) 11.1%, Cc1onc(-c2ccccc2)c1C(=O)N1CCN(S(=O)(=O)c2ccccc2C(F)(F)F)CC1 21.8%, Cc1cccc(C(=O)OC(C)CN2CCCC2)c1 (stereo not drawn) 6.65%, CSc1nc2sc3c(c2c(=O)[nH]1)CCc1ccccc1-3 2.54%, CC(=O)c1ccc(-c2ccc(Cn3c(C)nc4cc(N)c(C)nc43)cc2)cc1 5.24%, COC(=O)C(CC(C)C)NS(=O)(=O)c1cc(Br)ccc1Br (stereo not drawn) 6.49%, CC(C)c1ccc(-c2nn[nH]n2)cc1 21.7%, O=C(O)CN1c2cccc3cccc(c23)S1(=O)=O -16.8%, COC(CNC(=O)c1ccc2c(c1)ncn2-c1cc(C)cc(C)c1)OC 8.91%, C=CCc1ccccc1OCC(O)CN1CCN(CCO)CC1 (stereo not drawn) 5.68%, O=C(CC1C(=O)NCCN1CC(c1ccccc1)c1ccccc1)NCC1CCOCC1 (stereo not drawn) -5.38%, CC(C)c1cc(C(=O)N/N=C/C(Br)=C/c2ccccc2)n[nH]1 3.6%, COc1cccc(CNS(=O)(=O)c2ccc3c(c2)CC(C)N3C(=O)C2CCC2)c1 (stereo not drawn) 20.3%, Cc1ccc(NC(=O)[C@H](Cc2ccccc2)NC(=O)C2CCNCC2)cc1 1.09%

Potency, active:
Cc1coc2c(O)cc3c(c12)OC1(N2CCCCC2)C(=O)NCCCC31 (stereo not drawn) 28.2 µM, CC/C(C)=N/Nc1nc2sc3c(c2c(=O)[nH]1)CC(C)(C)OC3 39.8 µM, O=[N+]([O-])c1cc(Cl)cc(/C=N/NC(=S)Nc2cc(S(=O)(=O)N3CCOCC3)ccc2Cl)c1O 56.2 µM, COc1ccccc1N1CCN(/N=C\C(Br)=C\c2ccccc2)CC1 31.6 µM, Oc1c(C(c2ccccn2)N2CCOCC2)ccc2cccnc12 (stereo not drawn) 35.5 µM, CC(C)c1ccc(N2CCN(C(=O)c3ccccc3NC(=O)/C=C(\C(=O)O)c3ccccc3)CC2)cc1 56.2 µM, Cc1ccc(SC(CC(=O)c2ccc(C(C)(C)C)cc2)C(=O)O)cc1 (stereo not drawn) 28.2 µM, N=c1n(CCc2ccccc2)c2ccccc2n1Cc1ccccc1F 50.1 µM, CCOC(=O)C1=C(CN2CCCCCC2)NC(=O)NC1c1cccc([N+](=O)[O-])c1 (stereo not drawn) 89.1 µM, Cc1cc2nc3c(=O)n(Cc4ccccc4)c(=O)[nH]c3nc2cc1N 20 µM, Cc1cc(C)nc(S/C=C/C(=O)c2ccccc2)n1 20 µM, CC(C)(C)NC(=O)COc1ccc(CNc2ccc3[nH]c(=O)[nH]c3c2)cc1 56.2 µM, Cc1csc(NC(=O)CN2CCCCCC2)n1 79.4 µM, O=C(N/N=C\c1cc(Br)c(Br)o1)C1COc2ccccc2O1 (stereo not drawn) 39.8 µM, Cc1ccc(/C=C/C(=O)Nc2ccc([N+](=O)[O-])c(NC(=O)/C=C/c3ccc(C)o3)c2)o1 17.8 µM, CCCCOC(=O)CNc1nnc(SCC(=O)OCC)[nH]c1=O 20 µM, Cc1ccc(-c2nn(-c3ccccc3)cc2/C=C2\SC(=S)N(CCCCCC(=O)O)C2=O)o1 39.8 µM, CSc1n[nH]c(=S)n1N 44.7 µM
